Reference: PubChem BioAssay (NCI)
About 83,000 compounds went through this panel and 20% of them were active in at least one assay; those are over-represented in the sample as a whole.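 Each cell line was grown in a 96-well plate and treated with one concentration of compound for 48 hours. Values below 10 were considered active.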 Activity calls are given as the source filed them.

The compounds below were run on HOP-62 NSCLC (assay: NCI-60 one-dose screen, 48 h (100 = growth as untreated, 0 = no growth, -100 = all killed)). Details: 10 µM unless noted.

SMILES	growth
CC(C)(C)c1cc(Cl)c(O)c(CNCCO)c1	101% (inactive)
CCS/C(Nc1ccccc1)=C(\C#N)C(=O)Nc1ccc(OC)cc1	34.2% (inactive)
COc1ccc(/C=C/c2c(C(=O)/C=C/c3ccccc3)c(C)nc3ccccc23)cc1	-13.9% (active)
C#COc1cccc(Nc2ncnc3cc(NC(=O)[C@@H](C)Cl)ccc23)c1	7.46% [6.25 µM] (active)
COc1ccc(Cn2cc3c(c2-c2ccccc2)CCc2cnoc2-3)cc1	30.1% (inactive)
Cc1cc2c(cc1C)N(C(=O)CCl)CC(=O)N2	73.4% (inactive)
Oc1c(CN2CCC(N3CCCCC3)CC2)cc(Cc2cc(CN3CCC(N4CCCCC4)CC3)c(O)c3ncccc23)c2cccnc12	18.6% (inactive)
OCCNCCNC(Cc1ccc(Cl)cc1)c1ccccc1 (configuration not stated)	72.2% (inactive)
COc1cccc(-c2cc(-c3cccc(Cl)c3)c(C#N)c(=O)[nH]2)c1	68.5% (inactive)
CN(C)CCCNC(=O)c1cncnc1Nc1ccc(OCc2cccc(F)c2)c(Cl)c1	-56% (active)
O=C1Nc2ccccc2C1(c1c[nH]c2ccccc12)c1c[nH]c2ccccc12	49.3% (inactive)
Cc1cc(Nc2ccc(C(=O)N3CCCC3)cc2)nc(NCCCNc2ccnc3cc(Cl)ccc23)n1	81.2% (inactive)
NC1(CO)COC(c2ccccc2)OC1 (configuration not stated)	104% (inactive)
O=C(CCCCCNC(=O)c1cc(=O)c(O)co1)Nc1ccccc1	115% (inactive)
O=S(=O)(NCCNc1nccc(-c2c(-c3cccc(O)c3)nc3occn23)n1)c1ccc(Br)cc1	45.2% (inactive)
C/C(=N\O)c1ccc(NC(=O)CSc2nnc(-c3cc(-c4ccc(S(N)(=O)=O)cc4)nc4ccccc34)n2-c2ccccc2)cc1	95.5% (inactive)

The compounds below were run on NCI-H460 lung in the same assay as above. Details: 10 µM unless noted.

SMILES	growth
COc1ccc2c(c1)c(-c1nc(-c3c[nH]c4ncccc34)cs1)cn2CCO	46.3% (inactive)
O=C(NNC(=O)c1ccc(NC(=O)c2ccccn2)cc1)Nc1ccc2ccccc2c1	110% (inactive)
COc1ccc(/C=C/C(=O)c2cc(OC)c(OC)c(OC)c2)cc1OCC(=O)Nc1nc2ccc(OC(F)(F)F)cc2s1	-22.9% (active)
O=C(CN1CCCCCC1)Nc1nc2ccc(NCc3ccc(Cl)cc3)cc2s1	97% (inactive)
CCCCCCCCCCCCCCCCCCOc1ccccc1CC(=O)NCC[N+]1(C)CCCCC1	41.9% (inactive)
COc1cc(-c2nc3sccn3c2-c2ccnc(NCCNS(=O)(=O)c3ccc(Cl)cc3)n2)ccc1F	42.2% (inactive)
S=c1nc2oc(-c3ccccc3)c(-c3ccccc3)c2c(/N=C\c2ccco2)[nH]1	115% (inactive)
O=C1Nc2ccccc2/C1=C\c1c[nH]c2ccc(Br)cc12	80.8% (inactive)
COc1ccc(Nc2ncccc2/C=C/C(=O)c2cc(OC)c(OC)c(OC)c2)cc1	-44.9% (active)
COc1cc(OC)c(/C=C/C(=O)c2c(O)cc(OC)c(C3CCN(C)CC3)c2OC)c(OC)c1	-75% (active)
N#Cc1c(-c2ccccc2)nc(SCc2nnc(-c3ccc(Cl)cc3)o2)[nH]c1=O	105% (inactive)
CC(=O)ON1CCCC(P(=O)(OCCSC(=O)C(C)(C)C)OCCSC(=O)C(C)(C)C)C1=O (configuration not stated)	16.1% (inactive)
COc1cccc(CCNc2ncnc3c2ncn3Cc2nnc3c4ccccc4c(Cl)nn23)c1	61.5% (inactive)
O=C(CN1CCN(c2cc3c(cc2F)c(=O)c(C(=O)O)cn3C2CC2)CC1)N/N=C/c1ccco1	105% (inactive)
COc1ccc(C2=CC(c3cc(OC)c(OC)c(OC)c3)n3ncnc3N2)cc1 (configuration not stated)	0.735% (active)
O=C(CI)NC(=O)NC(=O)NCc1ccccc1	102% (inactive)
CC[C@]12C=CCN3CC[C@@]4(c5ccc(OC)cc5N(C)[C@H]4[C@@](O)(C(=O)OC)[C@@H]1OC(=O)CCC[P+](c1ccccc1)(c1ccccc1)c1ccccc1)[C@@H]32	6.11% (active)
CC1CCN(C(=S)SCC(=O)NC(=O)c2ccccc2)CC1	110% (inactive)
C=C1C(=O)O[C@H]2[C@H]1CC/C(COC(=O)c1cc3cc(Cl)ccc3[nH]1)=C\CC[C@@]1(C)O[C@@H]21	6.97% (active)
COC(=O)/C=C1/SC(=Nc2ccc([N+](=O)[O-])cc2)N(CCc2c[nH]c3ccc(O)cc23)C1=O	17.4% (inactive)
COc1ccc(CCN(CC(=O)N(CC(N)=O)C2CCC[C@@H]2OCc2ccccc2)C(=O)CN(C(=O)CN(CCc2ccc(Cl)cc2)C(=O)CN(C(=O)CN(C)Cc2ccccc2F)[C@H](C)C2CCCCC2)[C@H](C)C2CCCCC2)cc1OC (some centres not stated)	28.3% (inactive)
